The supplement of paper PMC10849652
Of roughly 7,900 targets only a part is listed; those with a hit were picked by preference. About 0.6% of all pairs of compound and target were hits.

Compound: Cc1sc2c(c1C)C(c1ccc(Cl)cc1)=N[C@@H](CC(=O)OC(C)(C)C)c1nnc(C)n1-2
Experiment: log2 fold change, soluble protein after heating vs DMSO (PISA); higher = thermal stabilisation; K562 cells, 10 uM, 30 min; active = over 0.2 and 3.5 SD of the protein, either way, in both replicates (recomputed)
Outline: (§1)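 Thermal stability values are relative to control samples and come from duplicates. They are expressed as log2 fold changes. For measurement, K562 cells (2×10^6 cells/mL) received 10 μM compound for 30 min, and aliquots were heated for 3 min over 48°C-58°C, pooled, and extracted at 4°C in PBS with 0.5% NP-40. Soluble protein, the supernatant after 21,000xg for 90 min, was quantified by TMTpro 16plex LC-MS/MS with equalised channel sums.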

Chain of UniProt P49189 (P49189 whole entry, looked up): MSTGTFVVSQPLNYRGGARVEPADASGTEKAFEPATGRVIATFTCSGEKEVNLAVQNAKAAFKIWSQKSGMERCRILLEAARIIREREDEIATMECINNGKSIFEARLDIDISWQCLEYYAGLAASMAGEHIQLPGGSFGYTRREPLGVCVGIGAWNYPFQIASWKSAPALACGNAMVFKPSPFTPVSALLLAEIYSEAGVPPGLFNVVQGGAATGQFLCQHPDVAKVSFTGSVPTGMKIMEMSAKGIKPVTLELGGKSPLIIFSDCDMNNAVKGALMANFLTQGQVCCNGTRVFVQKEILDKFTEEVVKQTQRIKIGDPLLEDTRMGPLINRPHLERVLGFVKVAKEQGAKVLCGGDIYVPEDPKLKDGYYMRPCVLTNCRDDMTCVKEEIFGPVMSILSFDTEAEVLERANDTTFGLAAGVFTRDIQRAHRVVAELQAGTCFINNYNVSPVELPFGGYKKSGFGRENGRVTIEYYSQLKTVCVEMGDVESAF
Chain of UniProt P35612 (P35612 whole entry, looked up): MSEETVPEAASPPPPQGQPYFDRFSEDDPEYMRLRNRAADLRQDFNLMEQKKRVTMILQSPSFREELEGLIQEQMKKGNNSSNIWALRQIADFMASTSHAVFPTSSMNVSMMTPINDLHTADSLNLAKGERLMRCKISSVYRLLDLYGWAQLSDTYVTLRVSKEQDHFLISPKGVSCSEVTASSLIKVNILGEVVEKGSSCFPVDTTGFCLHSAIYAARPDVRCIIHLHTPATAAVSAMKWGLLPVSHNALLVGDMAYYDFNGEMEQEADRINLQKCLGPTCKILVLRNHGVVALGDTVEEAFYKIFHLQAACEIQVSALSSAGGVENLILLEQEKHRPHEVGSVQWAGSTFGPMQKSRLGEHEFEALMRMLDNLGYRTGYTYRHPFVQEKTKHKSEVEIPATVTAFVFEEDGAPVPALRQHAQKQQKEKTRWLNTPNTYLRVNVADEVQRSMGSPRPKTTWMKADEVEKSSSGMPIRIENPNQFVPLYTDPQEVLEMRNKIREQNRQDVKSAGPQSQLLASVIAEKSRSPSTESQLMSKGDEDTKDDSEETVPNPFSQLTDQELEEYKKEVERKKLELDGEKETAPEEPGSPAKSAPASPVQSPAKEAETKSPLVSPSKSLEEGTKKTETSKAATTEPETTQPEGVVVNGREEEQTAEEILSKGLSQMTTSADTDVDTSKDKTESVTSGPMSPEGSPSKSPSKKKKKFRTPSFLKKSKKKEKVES
Chain of UniProt O60566 (O60566 whole entry, looked up): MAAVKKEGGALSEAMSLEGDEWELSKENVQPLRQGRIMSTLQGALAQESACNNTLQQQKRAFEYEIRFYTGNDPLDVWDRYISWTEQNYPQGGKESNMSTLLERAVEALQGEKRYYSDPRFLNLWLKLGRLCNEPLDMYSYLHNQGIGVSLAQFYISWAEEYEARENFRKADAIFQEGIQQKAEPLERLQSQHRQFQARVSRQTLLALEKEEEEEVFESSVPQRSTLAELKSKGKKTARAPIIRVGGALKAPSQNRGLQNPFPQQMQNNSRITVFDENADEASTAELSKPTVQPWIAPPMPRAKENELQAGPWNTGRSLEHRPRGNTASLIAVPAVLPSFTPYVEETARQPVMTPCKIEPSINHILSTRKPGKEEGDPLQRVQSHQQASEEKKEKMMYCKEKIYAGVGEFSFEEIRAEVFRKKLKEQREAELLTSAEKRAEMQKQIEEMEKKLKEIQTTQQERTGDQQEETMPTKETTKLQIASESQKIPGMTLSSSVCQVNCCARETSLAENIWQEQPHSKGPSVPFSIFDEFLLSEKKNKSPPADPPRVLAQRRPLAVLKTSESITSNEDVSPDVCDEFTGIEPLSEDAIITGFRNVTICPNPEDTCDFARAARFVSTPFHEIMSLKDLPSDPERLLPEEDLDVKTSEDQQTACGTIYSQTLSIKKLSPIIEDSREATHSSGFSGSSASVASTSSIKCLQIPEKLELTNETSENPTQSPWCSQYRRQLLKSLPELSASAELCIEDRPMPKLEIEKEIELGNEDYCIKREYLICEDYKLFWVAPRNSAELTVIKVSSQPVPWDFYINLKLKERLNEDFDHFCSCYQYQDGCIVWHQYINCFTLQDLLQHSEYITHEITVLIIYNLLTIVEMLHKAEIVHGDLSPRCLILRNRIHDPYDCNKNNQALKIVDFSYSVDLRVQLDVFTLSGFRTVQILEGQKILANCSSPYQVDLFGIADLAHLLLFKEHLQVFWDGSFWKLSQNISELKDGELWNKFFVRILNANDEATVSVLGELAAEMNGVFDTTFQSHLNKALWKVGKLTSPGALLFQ
Chain of UniProt P02749 (P02749 whole entry, looked up): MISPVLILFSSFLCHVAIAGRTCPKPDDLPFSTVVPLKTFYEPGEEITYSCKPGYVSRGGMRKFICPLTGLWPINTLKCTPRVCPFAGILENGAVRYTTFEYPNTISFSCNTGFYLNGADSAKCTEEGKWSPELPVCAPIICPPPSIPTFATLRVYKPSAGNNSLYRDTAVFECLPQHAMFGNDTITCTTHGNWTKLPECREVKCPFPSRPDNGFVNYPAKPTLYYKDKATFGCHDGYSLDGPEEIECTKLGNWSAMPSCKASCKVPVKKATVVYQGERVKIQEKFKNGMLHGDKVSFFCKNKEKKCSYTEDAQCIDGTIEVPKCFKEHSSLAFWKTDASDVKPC
Chain of UniProt Q9Y6D6 (Q9Y6D6 whole entry, looked up): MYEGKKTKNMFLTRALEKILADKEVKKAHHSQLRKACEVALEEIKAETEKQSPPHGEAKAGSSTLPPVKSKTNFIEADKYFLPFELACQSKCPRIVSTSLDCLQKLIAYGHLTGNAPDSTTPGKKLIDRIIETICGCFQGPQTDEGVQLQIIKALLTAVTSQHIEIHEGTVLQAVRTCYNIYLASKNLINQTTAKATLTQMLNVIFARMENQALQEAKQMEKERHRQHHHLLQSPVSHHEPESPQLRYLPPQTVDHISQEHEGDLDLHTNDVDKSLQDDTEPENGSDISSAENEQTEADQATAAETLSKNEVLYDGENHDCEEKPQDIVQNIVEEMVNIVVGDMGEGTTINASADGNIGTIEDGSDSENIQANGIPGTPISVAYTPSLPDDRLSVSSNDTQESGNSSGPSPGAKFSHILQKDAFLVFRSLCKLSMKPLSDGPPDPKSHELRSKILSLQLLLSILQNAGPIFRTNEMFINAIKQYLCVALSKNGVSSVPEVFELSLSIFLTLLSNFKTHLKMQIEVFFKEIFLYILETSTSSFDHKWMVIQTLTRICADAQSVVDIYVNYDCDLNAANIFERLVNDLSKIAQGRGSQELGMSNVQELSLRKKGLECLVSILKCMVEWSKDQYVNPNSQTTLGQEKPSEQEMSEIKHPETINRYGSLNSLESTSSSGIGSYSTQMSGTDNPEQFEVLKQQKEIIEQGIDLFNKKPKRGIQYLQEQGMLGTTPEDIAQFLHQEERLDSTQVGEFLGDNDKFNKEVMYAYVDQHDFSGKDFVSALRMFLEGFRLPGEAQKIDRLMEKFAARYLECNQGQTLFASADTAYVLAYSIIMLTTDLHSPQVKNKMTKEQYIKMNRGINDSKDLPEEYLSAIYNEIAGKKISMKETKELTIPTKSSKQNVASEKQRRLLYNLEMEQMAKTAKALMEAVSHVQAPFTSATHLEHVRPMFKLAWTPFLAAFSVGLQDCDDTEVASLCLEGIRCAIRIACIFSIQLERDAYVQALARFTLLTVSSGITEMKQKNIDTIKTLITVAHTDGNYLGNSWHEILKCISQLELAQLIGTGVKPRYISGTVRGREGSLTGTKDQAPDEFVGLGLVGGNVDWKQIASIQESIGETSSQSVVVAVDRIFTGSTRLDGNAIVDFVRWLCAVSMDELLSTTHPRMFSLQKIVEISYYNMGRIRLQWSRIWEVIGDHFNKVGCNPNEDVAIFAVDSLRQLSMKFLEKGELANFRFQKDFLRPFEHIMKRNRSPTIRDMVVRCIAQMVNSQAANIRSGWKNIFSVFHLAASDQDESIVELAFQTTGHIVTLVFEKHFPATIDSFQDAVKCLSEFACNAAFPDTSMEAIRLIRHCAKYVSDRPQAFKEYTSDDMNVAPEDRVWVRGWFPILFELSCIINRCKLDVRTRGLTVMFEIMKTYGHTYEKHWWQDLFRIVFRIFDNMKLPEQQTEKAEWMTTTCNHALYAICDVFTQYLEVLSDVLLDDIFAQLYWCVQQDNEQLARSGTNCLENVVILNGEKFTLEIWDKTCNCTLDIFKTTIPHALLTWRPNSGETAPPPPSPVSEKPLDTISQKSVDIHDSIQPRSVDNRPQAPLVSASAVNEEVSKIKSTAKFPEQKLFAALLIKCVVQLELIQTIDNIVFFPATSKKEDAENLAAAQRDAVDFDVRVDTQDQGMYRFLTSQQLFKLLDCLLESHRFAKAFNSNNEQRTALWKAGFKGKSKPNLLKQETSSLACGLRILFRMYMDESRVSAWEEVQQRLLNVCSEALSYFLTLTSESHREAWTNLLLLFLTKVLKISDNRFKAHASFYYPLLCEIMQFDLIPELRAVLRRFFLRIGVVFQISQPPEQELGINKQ
Chain of UniProt Q9UBL3 (Q9UBL3 whole entry, looked up): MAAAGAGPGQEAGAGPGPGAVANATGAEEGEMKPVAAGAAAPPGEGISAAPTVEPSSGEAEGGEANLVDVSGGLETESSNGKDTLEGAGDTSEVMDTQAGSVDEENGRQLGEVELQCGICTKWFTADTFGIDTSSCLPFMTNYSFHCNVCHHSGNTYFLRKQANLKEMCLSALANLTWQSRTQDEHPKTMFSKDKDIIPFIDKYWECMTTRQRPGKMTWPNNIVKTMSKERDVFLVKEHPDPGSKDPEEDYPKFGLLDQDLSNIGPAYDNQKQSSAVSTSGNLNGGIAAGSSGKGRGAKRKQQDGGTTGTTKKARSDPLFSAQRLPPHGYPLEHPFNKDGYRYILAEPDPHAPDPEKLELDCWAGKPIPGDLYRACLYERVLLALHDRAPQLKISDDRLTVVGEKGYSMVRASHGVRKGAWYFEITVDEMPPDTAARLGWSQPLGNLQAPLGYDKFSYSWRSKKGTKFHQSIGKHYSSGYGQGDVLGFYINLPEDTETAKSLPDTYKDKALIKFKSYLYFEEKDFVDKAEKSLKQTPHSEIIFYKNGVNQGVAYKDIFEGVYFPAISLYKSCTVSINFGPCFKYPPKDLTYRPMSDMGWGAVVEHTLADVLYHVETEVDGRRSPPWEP

| Target | log2 fold change |
| --- | --- |
| ACAD9 (UniProt Q9H845) | 0.022 (inactive) |
| ATRN (UniProt O75882) | -0.055 (inactive) |
| AKAP8L (UniProt Q9ULX6) | -0.047 (inactive) |
| BPHL (UniProt Q86WA6) | 0.136 (inactive) |
| ATP1B3 (UniProt P54709) | 0.002 (inactive) |
| BRD3 (UniProt Q15059) | 1.56 (active) |
| ADK (UniProt P55263) | -0.008 (inactive) |
| ATP13A2 (UniProt Q9NQ11) | -0.062 (inactive) |
| ANXA5 (UniProt P08758) | 0.021 (inactive) |
| APOH (UniProt P02749) | -0.051 (inactive) |
| APOB (UniProt P04114) | 0.034 (inactive) |
| ARPP19 (UniProt P56211) | 0.031 (inactive) |
| ATP13A3 (UniProt Q9H7F0) | 0.018 (inactive) |
| ALG14 (UniProt Q96F25) | 0.051 (inactive) |
| ADPRHL2 (UniProt Q9NX46) | -0.057 (inactive) |
| ADD2 (UniProt P35612) | -0.024 (inactive) |
| ALDH9A1 isoform 3 (UniProt P49189) | -0.019 (inactive) |
| BAIAP2 (UniProt Q9UQB8) | 0.014 (inactive) |

| Target | log2 fold change |
| --- | --- |
| ACSL1 (UniProt P33121) | 0.001 (inactive) |
| ABHD16A (UniProt O95870) | 0.066 (inactive) |
| ALDH9A1 (UniProt P49189) | 0.098 (inactive) |
| BTAF1 (UniProt O14981) | 0.005 (inactive) |
| AUP1 (UniProt Q9Y679) | -0.074 (inactive) |
| BRD4 (UniProt O60885) | 1.99 (active) |
| ADD3 (UniProt Q9UEY8) | -0.002 (inactive) |
| BOP1 (UniProt Q14137) | -0.036 (inactive) |
| ASH2L (UniProt Q9UBL3) | -0.031 (inactive) |
| BCAP29 isoform 2 (UniProt Q9UHQ4) | -0.008 (inactive) |
| AARS2 (UniProt Q5JTZ9) | 0.005 (inactive) |
| BUB1B isoform 3 (UniProt O60566) | 0.01 (inactive) |
| AURKA (UniProt O14965) | 0.009 (inactive) |
| ARAF (UniProt P10398) | 0.022 (inactive) |
| AGPAT5 (UniProt Q9NUQ2) | -0.008 (inactive) |
| ACAP2 (UniProt Q15057) | 0.01 (inactive) |
| AGPAT1 (UniProt Q99943) | -0.032 (inactive) |
| ARFGEF1 (UniProt Q9Y6D6) | -0.063 (inactive) |

Compound: c1ccc([C@@H]2C[C@H]2NC2CCNCC2)cc1
Experiment: as above
Outline: as §1

| Target | log2 fold change |
| --- | --- |
| ACAD9 (UniProt Q9H845) | 0.009 (inactive) |
| ATRN (UniProt O75882) | 0.006 (inactive) |
| AKAP8L (UniProt Q9ULX6) | 0.043 (inactive) |
| BPHL (UniProt Q86WA6) | -0.065 (inactive) |
| ATP1B3 (UniProt P54709) | 0.006 (inactive) |
| BRD3 (UniProt Q15059) | -0.021 (inactive) |
| ADK (UniProt P55263) | -0.057 (inactive) |
| ATP13A2 (UniProt Q9NQ11) | 0.092 (inactive) |
| ANXA5 (UniProt P08758) | -0.022 (inactive) |
| APOH (UniProt P02749) | 0.199 (inactive) |
| APOB (UniProt P04114) | -0.013 (inactive) |
| ARPP19 (UniProt P56211) | -0.007 (inactive) |
| ATP13A3 (UniProt Q9H7F0) | -0.101 (inactive) |
| ALG14 (UniProt Q96F25) | 0.006 (inactive) |
| ADPRHL2 (UniProt Q9NX46) | -0.087 (inactive) |
| ADD2 (UniProt P35612) | 0.016 (inactive) |
| ALDH9A1 isoform 3 (UniProt P49189) | 0.028 (inactive) |
| BAIAP2 (UniProt Q9UQB8) | 0.002 (inactive) |

| Target | log2 fold change |
| --- | --- |
| ACSL1 (UniProt P33121) | -0.03 (inactive) |
| ABHD16A (UniProt O95870) | -0.088 (inactive) |
| ALDH9A1 (UniProt P49189) | 0.156 (inactive) |
| BTAF1 (UniProt O14981) | 0.055 (inactive) |
| AUP1 (UniProt Q9Y679) | -0.051 (inactive) |
| BRD4 (UniProt O60885) | 0.029 (inactive) |
| ADD3 (UniProt Q9UEY8) | 0.029 (inactive) |
| BOP1 (UniProt Q14137) | -0.01 (inactive) |
| ASH2L (UniProt Q9UBL3) | 0.005 (inactive) |
| BCAP29 isoform 2 (UniProt Q9UHQ4) | 0.032 (inactive) |
| AARS2 (UniProt Q5JTZ9) | -0.016 (inactive) |
| BUB1B isoform 3 (UniProt O60566) | -0.002 (inactive) |
| AURKA (UniProt O14965) | -0.038 (inactive) |
| ARAF (UniProt P10398) | 0.027 (inactive) |
| AGPAT5 (UniProt Q9NUQ2) | -0.025 (inactive) |
| ACAP2 (UniProt Q15057) | 0.011 (inactive) |
| AGPAT1 (UniProt Q99943) | 0.023 (inactive) |
| ARFGEF1 (UniProt Q9Y6D6) | -0.061 (inactive) |
